Assay results reported in PubChem BioAssay (NCI).
Compounds without any hit were thinned out: in the full panel of roughly 79,000, 15% have a hit. Calls of active or inactive are those of the source. Cut-off read from the data, not from the text of the source: active = growth inhibition above about 70%; inactive = the rest.

Legend:
[1] = NCI Yeast Anticancer Drug Screen. Data for the rad52 strain (AID 147);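 note: 0% = growth of vehicle-treated control cultures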; conditions: S. cerevisiae rad52 mutant growth inhibition, hits give high values
Outline: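 Read-out: growth inhibition versus vehicle-treated controls. Cells were a DNA repair-deficient yeast strain treated with compounds.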

[2] = NCI Yeast Anticancer Drug Screen. Data for the rad50EPP+ strain (AID 151);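 note: 0% = growth of vehicle-treated control cultures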; conditions: S. cerevisiae rad50 mutant strain, hits give high values
Outline: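 Growth inhibition read against vehicle controls in rad50EPP+ yeast, a strain altered in DNA damage repair, after compound exposure.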

[3] = NCI Yeast Anticancer Drug Screen. Data for the mgt1 strain (AID 153); conditions: S. cerevisiae mgt1 mutant growth inhibition, hits give high values
Outline: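 mgt1 yeast grown with test compound; read-out is growth inhibition versus vehicle-treated cultures.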

[4] = NCI Yeast Anticancer Drug Screen. Data for the rad50 strain (AID 155);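 note: 0% = growth of vehicle-only cultures of the same strain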; conditions: S. cerevisiae rad50 strain growth inhibition, hits give high values
Outline: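 Cells are treated with compound, grown, and their growth is then scored against vehicle-only cultures of the same repair-deficient yeast strain.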

[5] = NCI Yeast Anticancer Drug Screen. Data for the mec2-1 strain (AID 157); conditions: S. cerevisiae mec2-1 strain, hits give high values
Outline: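 Yeast mec2-1 mutant treated with compound. Readout: growth inhibition vs vehicle controls.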

[6] = NCI Yeast Anticancer Drug Screen. Data for the rad14 strain (AID 159);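 note: 0% = growth of vehicle-treated control cultures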; conditions: S. cerevisiae rad14 strain growth inhibition, hits give high values
Outline: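 Readout: yeast growth inhibition, referenced to vehicle-only cultures. Strain bears a defined alteration in DNA damage repair.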

[7] = NCI Yeast Anticancer Drug Screen. Data for the sgs1 mgt1 strain (AID 161);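 note: 0% = growth of cultures given vehicle only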; conditions: S. cerevisiae sgs1 mgt1 strain, hits give high values
Outline: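 Test agents were incubated with a DNA-repair-mutant yeast strain. Growth was then read and compared against vehicle-treated controls.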

[8] = NCI Yeast Anticancer Drug Screen. Data for the CLN2oe strain (AID 163);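 note: 0% = growth of vehicle-only control cultures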; conditions: S. cerevisiae CLN2oe strain, hits give high values
Outline: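 Read-out: yeast growth inhibition, expressed relative to vehicle-only controls. The strain bears an engineered cell-cycle alteration.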

[9] = NCI Yeast Anticancer Drug Screen. Data for the cln2 rad14 strain (AID 165);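 note: 0% = growth equal to vehicle treated cultures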; conditions: S. cerevisiae cln2 rad14 strain, hits give high values
Outline: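 cln2 rad14 yeast strain; compound exposure; growth inhibition read vs vehicle controls.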

[10] = NCI Yeast Anticancer Drug Screen. Data for the bub3 strain (AID 167); conditions: S. cerevisiae bub3 mutant strain, hits give high values
Outline: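 Part of a panel of yeast mutants defective in DNA damage repair or cell cycle regulation. Each strain is grown with compound, and inhibition is calculated relative to solvent-treated cultures.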

[11] = NCI Yeast Anticancer Drug Screen. Data for the wt2 strain (AID 169);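 note: 0% = growth of vehicle-treated yeast cultures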; conditions: S. cerevisiae wt2 strain growth inhibition, hits give high values
Outline: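 Read-out: growth inhibition versus vehicle-treated control cultures after compound exposure of the yeast strain.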

[12] = NCI Yeast Anticancer Drug Screen. Data for the mlh1 strain (AID 171);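 note: 0% = growth of vehicle-treated control cultures of the same strain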; conditions: S. cerevisiae mlh1 strain growth inhibition, hits give high values
Outline: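 Read-out: growth inhibition versus vehicle controls. Strain: engineered yeast with a defined DNA repair or cell cycle defect, compound-treated.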

[13] = NCI Yeast Anticancer Drug Screen. Data for the sgs1 strain (AID 173);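 note: 0% = growth of vehicle-only control cultures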; conditions: S. cerevisiae sgs1 mutant, hits give high values
Outline: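 Read-out: yeast growth inhibition relative to vehicle controls, following compound exposure of a strain with a defined DNA repair/cell cycle alteration.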

[14] = NCI Yeast Anticancer Drug Screen. Data for the mlh1 rad18 strain (AID 175); conditions: S. cerevisiae mlh1 rad18 strain growth inhibition, hits give high values
Outline: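 Yeast w/ defined DNA-repair lesions; compound exposure; growth vs vehicle controls → % inhibition.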

[15] = NCI Yeast Anticancer Drug Screen. Data for the rad18 strain (AID 177); conditions: S. cerevisiae rad18 mutant growth inhibition, hits give high values
Outline: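 Readout: growth inhibition vs vehicle controls. Cells: genetically altered yeast strain, DNA repair defect.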

[16] = at 5.0 µM (retest, dose inferred, filed as 0.5)
[17] = at 50.0 µM (retest, dose inferred, filed as 5.0)

Measured: growth inhibition

O=C(/C=C\c1ccc(Cl)cc1Cl)c1cccs1
inactive: [1]; at 1.2 µM -2% | [1]; at 3.7 µM -3% | [1]; at 11.0 µM 3% | [1]; at 33.0 µM 10% | [1]; at 100.0 µM 16% | [2]; at 1.2 µM 9% | [2]; at 3.7 µM 23% | [2]; at 11.0 µM 47% | [2]; at 33.0 µM 55% | [2]; at 100.0 µM 58% | [3]; at 1.2 µM -4% | [3]; at 3.7 µM -6% | [3]; at 11.0 µM -4% | [3]; at 33.0 µM 2% | [3]; at 100.0 µM 5% | [4]; at 1.2 µM -1% | [4]; at 3.7 µM -2% | [4]; [16] 0% | [4]; at 11.0 µM 0% | [4]; at 33.0 µM 0% | [4]; [17] 61% | [4]; at 50.0 µM -9.15% | [4]; at 100.0 µM 5% | [5]; at 1.2 µM -6% | [5]; at 3.7 µM -2% | [5]; [16] -10% | [5]; at 11.0 µM 1% | [5]; at 33.0 µM 10% | [5]; [17] 18% | [5]; at 50.0 µM -6.25% | [5]; at 100.0 µM 10% | [6]; at 1.2 µM -2% | [6]; at 3.7 µM 1% | [6]; at 11.0 µM 5% | [6]; at 33.0 µM 9% | [6]; at 100.0 µM 7% | [7]; [16] 0% | [7]; at 50.0 µM 10.2% | [8]; at 1.2 µM -9% | [8]; at 3.7 µM -21% | [8]; at 11.0 µM -17% | [8]; at 33.0 µM -14% | [8]; at 100.0 µM -18% | [9]; [16] 9% | [9]; [17] 27% | [9]; at 50.0 µM -29.9% | [10]; at 1.2 µM 10% | [10]; at 3.7 µM 22% | [10]; [16] 30% | [10]; at 11.0 µM 38% | [10]; at 33.0 µM 47% | [10]; at 50.0 µM 54.9% | [10]; at 100.0 µM 48% | [11]; at 1.2 µM -5% | [11]; at 3.7 µM -1% | [11]; at 11.0 µM -3% | [11]; at 33.0 µM 4% | [11]; at 100.0 µM 7% | [12]; at 1.2 µM -4% | [12]; at 3.7 µM 0% | [12]; at 11.0 µM 1% | [12]; at 33.0 µM 7% | [12]; at 100.0 µM 12% | [13]; at 1.2 µM 0% | [13]; at 3.7 µM 1% | [13]; at 11.0 µM 12% | [13]; at 33.0 µM 33% | [13]; at 100.0 µM 45% | [14]; [16] 27% | [14]; at 50.0 µM 1.1% | [15]; at 1.2 µM 3% | [15]; at 3.7 µM 6% | [15]; at 11.0 µM 29%
active: [7]; [17] 71% | [10]; [17] 85% | [14]; [17] 88% | [15]; at 33.0 µM 73% | [15]; at 100.0 µM 84%
